From PubChem BioAssay
A selection: hits, their analogues and other compounds. The true share with any hit is near 1.6%.
KCNQ2 enhance: KCNQ2 (rat) channel potentiation. B-score at 10 µM. AID 2239. hit rate 0.54% among 310,000. O88943. CHO-K1 KCNQ2, FluxOR thallium flux fluorescence; hits give high values;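 active = fluorescence ratio B-score at least 3 SD of library B-scores, with initial fluorescence B-score within 3 of them, cut at about 5.3 in these data; same plate scores as AID 2156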;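 note: B-score of peak minus minimum over baseline fluorescence ratio after K+ and Tl+ stimulus; positive B-score means potentiation of KCNQ2 with more thallium influx and brighter signal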
Target sequence (O88943 whole entry, looked up): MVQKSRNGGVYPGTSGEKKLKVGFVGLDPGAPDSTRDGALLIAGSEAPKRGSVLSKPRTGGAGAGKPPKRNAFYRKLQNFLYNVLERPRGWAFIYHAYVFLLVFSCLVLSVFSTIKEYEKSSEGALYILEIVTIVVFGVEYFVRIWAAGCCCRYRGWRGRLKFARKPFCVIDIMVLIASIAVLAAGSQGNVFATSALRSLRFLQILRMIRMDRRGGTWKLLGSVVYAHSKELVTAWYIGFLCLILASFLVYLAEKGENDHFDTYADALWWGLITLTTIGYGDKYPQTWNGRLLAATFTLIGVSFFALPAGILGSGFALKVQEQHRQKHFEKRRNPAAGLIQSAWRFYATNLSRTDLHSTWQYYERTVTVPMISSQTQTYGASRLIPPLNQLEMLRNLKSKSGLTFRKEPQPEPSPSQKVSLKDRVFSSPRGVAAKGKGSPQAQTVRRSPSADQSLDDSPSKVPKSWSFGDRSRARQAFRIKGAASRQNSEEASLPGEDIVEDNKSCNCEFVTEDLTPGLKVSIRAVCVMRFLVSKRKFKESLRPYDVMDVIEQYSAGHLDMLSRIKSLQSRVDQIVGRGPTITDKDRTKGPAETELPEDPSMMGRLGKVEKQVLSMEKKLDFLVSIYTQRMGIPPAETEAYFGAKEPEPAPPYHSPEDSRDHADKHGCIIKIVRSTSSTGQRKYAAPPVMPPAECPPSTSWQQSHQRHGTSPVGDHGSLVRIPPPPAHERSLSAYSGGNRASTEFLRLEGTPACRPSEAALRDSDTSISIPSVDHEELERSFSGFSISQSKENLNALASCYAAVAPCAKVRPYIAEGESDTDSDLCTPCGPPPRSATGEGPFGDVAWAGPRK
KCNQ2 inh: KCNQ2 (rat) channel inhibition. O88943. CHO-K1 KCNQ2, FluxOR thallium flux, 20 min; hits give low values. B-score at 10 µM. hit rate 1.1% among 310,000. AID 2156;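 active = fluorescence ratio B-score at most minus 3 library SDs, with starting brightness B-score within 2 library SDs, cut at about -5.5 in these data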
An asterisk follows results filed as active; i = inactive; . = no result shown.

SMILES | KCNQ2 enhance | KCNQ2 inh
CCCCc1ccc(NS(=O)(=O)c2cccs2)cc1 | -5.9 | -5.9*
Cn1c(CC(=O)Nc2ccc(F)cc2)c(Sc2ccccc2)c2ccccc21 | . | i
O=C(Nc1ccccc1-c1ccccc1)c1ccccc1Br | -6.3 | -6.3*
Cn1c(NC(=O)c2cc(-c3ccc4c(c3)OCO4)nc3ccccc23)cc(=O)n(C)c1=O | . | i
CCn1c(COc2cccc(OC)c2)nnc1SCC(=O)Nc1ccccc1C(=O)OC | -5.7 | -5.7*
Clc1cccc2c1Sc1ccccc1CC2N1CCNCC1 (stereo not drawn) | -7.9 | -7.9*
COc1ccc([C@H]2[C@H]3C=CC[C@@H](C)[C@@H]3C(=O)N2Cc2ccccc2)cc1Cl | . | i
CCC1Oc2ccccc2N(CC(=O)NCc2cccs2)C1=O (stereo not drawn) | . | i
O=C1C(Cl)=C(NS(=O)(=O)c2ccc([N+](=O)[O-])cc2)C(=O)c2ccccc21 | -6 | -6*
Cc1nc(=S)c2ccccc2[nH]1 | 1.1 | i
CCCS(=O)(=O)N1CCC(C(=O)Oc2ccc(OC)cc2)CC1 | . | i
O=C(O)c1c(C(=O)O)c(-c2ccc(Cl)c(Cl)c2)n2c1CSC2 | . | i
CCOC(=O)c1ccc(NC(=O)COc2ccccc2CNCCc2ccccc2)cc1 | -6.8 | -6.8*
CCOc1ccc(OCc2ccc(C(=O)N3CCCCC3)o2)cc1 | 0.18 | i
CC1CCN(C(=O)CSc2nc(=O)n3ccccc3n2)CC1 | 0.42 | i
CCOC(=O)CSC1=C(C#N)C(c2ccc3c(c2)OCO3)CC(=O)N1 (stereo not drawn) | 0.26 | i
COc1ccc(/C=N/N2CCN(c3ccccc3OC)CC2)cc1OC | 0.01 | i
O=C(CSc1nc2[nH]ncc2c(=O)[nH]1)Nc1cccc(Cl)c1 | . | i
CCN(CC)C(=S)NC(=O)Cc1ccccc1 | . | i
CC1(C)Cc2c(C#N)c(NCC3CCCO3)nc(-c3ccco3)c2CO1 (stereo not drawn) | . | i
CC(=N\NC(=O)c1ccccc1)/C(=N/O)C(=O)Nc1ccccc1 | . | i
NCCNc1ccc(C(=O)N2c3ccccc3Sc3ccccc32)cc1[N+](=O)[O-] | -8.1 | -8.1*
COc1ccc(OC)c(C2C(C(=O)c3cccs3)=C(O)C(=O)N2CCN2CCOCC2)c1 (stereo not drawn) | 0.04 | i
CN(C)c1ccc(C(c2ccc(N(C)C)cc2)c2ccc([N+](=O)[O-])cc2)cc1 | -6.6 | -6.6*
Cc1cc(Nc2ccccc2)nc(NCc2ccccc2)n1 | -6.2 | -6.2*
SMILES | KCNQ2 enhance | KCNQ2 inh
O=C(C1=C[C@@H](c2ccc(Br)cc2)C[C@@H](OCCCCO)O1)N1CCN(Cc2ccc3c(c2)OCO3)CC1 | -6.2 | -6.2*
O=[N+]([O-])c1ccc(-c2nnc(-c3ccccc3)c(N3CCOCC3)n2)cc1 | . | i
CCCCOP(=O)(OCCCC)C(Nc1ccc(C(=O)OCC)cc1)c1ccncc1 (stereo not drawn) | -5.7 | -5.7*
Cc1cc(C)nc(SCc2ccc(C(=O)N/N=C3\CCCC(=O)C3)cc2)n1 | . | i
CN(Cc1c(C(=O)N/N=C/c2ccc(O)cc2)nnn1-c1nonc1N)c1ccccc1 | 0.18 | i
CC1CCc2sc(-c3n[nH]c(=S)o3)cc2C1 (stereo not drawn) | 2.7 | i
CCOC(=O)C1=C(C)n2c(s/c(=C/c3cccc([N+](=O)[O-])c3)c2=O)=NC1c1ccc(O)c(OC)c1 (stereo not drawn) | -6.1 | -6.1*
CCOC(=O)c1c(NC(=O)c2ccccc2C(=O)O)sc2c1CCC2 | 1.7 | i
COc1ccc(/C=N/NC(=O)c2ccncc2)cc1Cn1nc([N+](=O)[O-])c(Br)c1C | 0.6 | i
Cc1ccc(C(C)NC(=O)c2ccncc2)cc1C (stereo not drawn) | 1 | i
Nc1nc2c(Cl)ccc(Cl)c2s1 | 6* | i
O=C(c1cc(Cl)nc2ccccc12)N(Cc1nnc(-c2ccccc2Cl)o1)C1CC1 | 0.52 | i
O=C(c1cccc(Cl)c1)C1CCCN(C(=O)c2ccc3c(c2)OCO3)C1 (stereo not drawn) | . | i
Cc1oc2c(c1C(=O)c1ccccc1)C(=O)C(=O)c1ccccc1-2 | -7.2 | -7.2*
CCOC(=O)c1cn(Cc2ccc(C)cc2)c2cc(F)ccc2c1=O | . | i
Cc1cc(=O)oc2c3c(cc(OCC(=O)NC(Cc4ccc(Cl)cc4)C(=O)O)c12)OC(C)(C)CC3 (stereo not drawn) | 1.7 | i
CCc1ccc(C(C)NC(=S)NCc2ccc(F)cc2)cc1 (stereo not drawn) | 4.6 | i
Cc1ccc(SC[C@H](C)CN2CC[C@H](NC(=O)OCc3ccccc3)CCC2=O)cc1 | . | i
COc1ccc(C(=O)NCCC2=CCCCC2)cc1 | . | i
CC(NS(=O)(=O)c1ccc2c(c1)CC(C)N2C(=O)C1CC1)c1ccccc1 (stereo not drawn) | . | i
O=[N+]([O-])c1ccc(Nc2ccccc2F)nc1 | 5.3* | i
Cc1c(Cc2ccccc2)c(=O)oc2c(C)c(OC(C)C(=O)N[C@@H](Cc3ccccc3)C(=O)O)ccc12 (stereo partly drawn) | -7.7 | -7.7*
Cc1cccc(C)c1OCC(=O)Nc1ccc2c(c1)C(=O)NC2=O | 0.35 | i
COc1ccc(/C(N)=N/OC(=O)CSc2ccccc2)cc1OC | -6 | -6*
COc1ccc(CNc2ncc(-c3ccccc3)n2C)c2ccccc12 | -5.7 | -5.7*
SMILES | KCNQ2 enhance | KCNQ2 inh
CCCCNC(=O)c1onc(CSc2cc(C)cc(C)c2)c1C(=O)NCCCC | -5.6 | -5.6*
O=C(OCC(=O)c1c[nH]c2ccccc12)c1cccc(S(=O)(=O)N2CCCCCC2)c1 | 8.8* | i
O=C(COC(=O)c1oc2ccccc2c1CSc1ccc(Cl)cc1)NC1CCCC1 | -6.4 | -6.4*
Cc1ccc(N(CC(=O)NC2CCCC2)C(=O)c2nsc(Cl)c2Cl)cc1 | . | i
CCn1c(SCc2nc3ccccc3s2)nnc1-c1ccccc1 | . | i
O=C(CN(Cc1ccccc1)S(=O)(=O)c1ccc(F)cc1)NCCC1=CCCCC1 | . | i
Cc1cc([N+](=O)[O-])nn1CC(=O)N(C)C1CCCCC1 | . | i
COc1ccccc1NC(=O)CN(Cc1ccco1)C(=O)c1cccs1 | . | i
Nn1c(SC/C=C/c2ccccc2)nnc1-c1ccncc1 | . | i
COc1ccc(CNC(=O)C2CCN(S(=O)(=O)c3ccc4c(c3)CC(C)N4C(C)=O)CC2)cc1 (stereo not drawn) | 2.5 | i
COc1ccc(/C=C(\NC(=O)c2ccc([N+](=O)[O-])cc2)C(=O)NCCCn2ccnc2)cc1 | . | i
CN(C)c1nc(C#N)nc(N(C)C)n1 | 1.9 | i
CCOC(=O)C1CCCN(C2=C(NS(=O)(=O)c3ccc(Br)cc3)C(=O)c3ccccc3C2=O)C1 (stereo not drawn) | -6.7 | -6.7*
COc1ccccc1NCC(O)Cn1c2ccccc2c2ccccc21 (stereo not drawn) | 0.4 | i
CC(=O)c1cc2c(cc1NC(=O)Nc1cccc(Cl)c1)OCCO2 | -6.3 | -6.3*
O=C(c1ccc2c(c1)OCO2)C1CCCN(Cc2cccc(C(F)(F)F)c2)C1 (stereo not drawn) | . | i
